# Source: article PMC13494018
# A number with no mark means an inactive call. No rule for the calls is given here.
# B1: Pdl1_binder_AF2_65 (protein)
# chain: ETVRVDATTKETALALMEMGEKAGLKVVIGLTSKEDAEEVAEIAKKKGKFEVFHI
# B2: Pdl1_binder_AF2_66 (protein)
# chain: REQIYEQFLELAKAEAREFPGVVDVSREGDTLIVTTKTEEAAKEFEKRLQPIADSVGVKLETKVA
# B3: design_391_ca6baf5d-2451-47ba-bffc-fc886679966a_219_dldesign_0_cycle1_af2pred (protein)
# chain: AEAERRREEVIREAREAAERLREAGREASPELRALAEATAQTVLLLVEGGEANSPELGLRVAERALELARRTLEEVRAG
# B4: Pdl1_binder_AF2_73 (protein)
# chain: DEARDEAITELMLVASRALKAGPALAEAVELLLEAIHLAVEGRLEEAAELAERAAELAREAGDEEVAEEAERAAELARRAAEEEE
# B5: design_391_ca6baf5d-2451-47ba-bffc-fc886679966a_1313_dldesign_0_cycle1_af2pred (protein)
# chain: MEEARRRAEELLRRVRELAARAAKAAAAGDVAEAQRLLAEALEALAELSRLGREVGPEGRELVREGNRAVAAAARAALAAARAA
# B6: design_391_ca6baf5d-2451-47ba-bffc-fc886679966a_1195_dldesign_0_cycle1_af2pred (protein)
# chain: SLYDEALKYAMQAANLGYEADPELAKKLRQAAIALAQGKIDEAIALLKEAKELAKKYPEKEPEIKELIDKAIELANKIK
# B7: design_391_ca6baf5d-2451-47ba-bffc-fc886679966a_926_dldesign_0_cycle1_af2pred (protein)
# chain: AEAAAQKALATAMAKALKKRGEELLKEAKTASAEEAKKLLDNFVKLGEVLAAGAPPEVGAEVKAATEKYSAEMQAVIDAKAA
# B8: design_391_ca6baf5d-2451-47ba-bffc-fc886679966a_1281_dldesign_0_cycle1_af2pred (protein)
# chain: AAQEVQERAREVAARAEALAAAAAADPAAARLARSAAHFARLAAELAPTDLPLAQQALEVAESLLAEAEALLAARRA
# B9: design_391_ca6baf5d-2451-47ba-bffc-fc886679966a_175_dldesign_0_cycle1_af2pred (protein)
# chain: DEKLKKAEELAKQAAKATLTPTGKAEFDKLANEAMKLVSQLFKEDPAKGQKAAKALSEAIDQAKANAALAAAAA
# B10: design_391_ca6baf5d-2451-47ba-bffc-fc886679966a_1601_dldesign_0_cycle1_af2pred (protein)
# chain: STLQELVDAAKEALAAAGELYRLDPERGEALRKQVWALLIAGLRDPATAAADKAKIEALKAEAEALVAELK
# B11: design_391_ca6baf5d-2451-47ba-bffc-fc886679966a_158_dldesign_0_cycle1_af2pred (protein)
# chain: AEEKRKKAQELYEKAIAEAKELAKKGDIGALLKVTMDAAKEILELDPSLEPLAEALRKQGTALAQEAIAAAIAAAA
# B12: design_391_ca6baf5d-2451-47ba-bffc-fc886679966a_888_dldesign_0_cycle1_af2pred (protein)
# chain: AAAAAAAAAAAAAAAAALARAEELAAAASPEVRALIEAHGIAGRIMFMYTLGARAAAADPARGAELLADARALLAAAQAASRAA
# B13: Pdl1_binder_AF2_93 (protein)
# chain: REEKIEKVREAAEEAKKAGAIEDYEIEGDEVKFYRKDWKPESLLIVMKAAQVAALEGFKPTIVKS
# B14: Pdl1_binder_AF2_76 (protein)
# chain: MYEVVIEGEKSVAEFIKLIAEQLGAEAEVEGDKAVIRTERREDAERLAEAAKRFGAEAEVRE
# B15: Pdl1_binder_AF2_91 (protein)
# chain: DEKFKKIKKMAKVFSESTGKEIEVEKKGDEFIITAKDADEATYQAAKLLKARAEDLGVKARFKEA
# B16: Pdl1_binder_AF2_95 (protein)
# chain: LEEERREFEEVLERLLEVAEEDPEVRERAEEMVRRAREVAEREGVAAGAAEAAVGALRIASEASEEVRKRYLELASELQAIGQRVVRA
# B17: design_391_ca6baf5d-2451-47ba-bffc-fc886679966a_1034_dldesign_0_cycle1_af2pred (protein)
# chain: ADAAAQALSQAFELAAQALTKTGSDEANAALQAVTRAMADPAKLPEAIAAAKKAAAAYPEVKALMDQAIKELEKAAELAKAA
# B18: Pdl1_binder_AF2_64 (protein)
# chain: EEEEKKEKANLLRVEAAQKLSLVAEALPEVREKALEAIRKIFDKETIEEGVELAREIAERVAAEGTEEQARLAREAVEKAEEALKLEK
# B19: design_391_ca6baf5d-2451-47ba-bffc-fc886679966a_1193_dldesign_0_cycle1_af2pred (protein)
# chain: AAARQAALLAQAEALRAQAVALADGTAEEQQALLQQIVDLAQAHPDMSPETWAALNAALAAASSAYIRAARA
# B20: Pdl1_binder_AF2_92 (protein)
# chain: PKVVVEADTEEEAEKMAKKFREMGAEAEIEGKTVVATSDSEELIKLIAVIARDRGLKAEVIP
# B21: design_391_ca6baf5d-2451-47ba-bffc-fc886679966a_1760_dldesign_0_cycle1_af2pred (protein)
# chain: KEETQRVMVEATRVINRVAALVIAHPELTEAAALIQQALALLEQAKELLEAGEEEKALELAKQALELAKKALEIAESAL
# B22: Pdl1_binder_AF2_79 (protein)
# chain: KREEALRKAAEAAVKAMEMAKKASDEAKVEIMEHFSRAMRAIKEGDFEEAIRHLRKAAEVAEEKVGKEVGEFIREAAREVERIA
# B23: design_391_ca6baf5d-2451-47ba-bffc-fc886679966a_1527_dldesign_0_cycle1_af2pred (protein)
# chain: AEERAEEVRRRAEELRARALALIAEDPGAGMAYAVEAARELSEYGRAHPEVAEAAGEAANDVLSAASRAAMAVYAA
# B24: design_391_ca6baf5d-2451-47ba-bffc-fc886679966a_164_dldesign_0_cycle1_af2pred (protein)
# chain: AGKVGELAAETLKVAAEARRVAAELPEIREEVTARTSRLVAEAFRAALSGTDEDTAKRALEELKRLLEEARELLEEA
# B25: design_391_ca6baf5d-2451-47ba-bffc-fc886679966a_1360_dldesign_0_cycle1_af2pred (protein)
# chain: DYTERAKAALKSAIENMAKAAIEAAKEDAEKGKEKLKQLKELSEQMIAIAASLDPALAKEIKAYAEEQIKKVEEAIKKAK
# B26: design_391_ca6baf5d-2451-47ba-bffc-fc886679966a_1257_dldesign_0_cycle1_af2pred (protein)
# chain: SAAAAAAARAAKAAADAEQLKALGDAAIAQLAADPSMAPQARAVAAMARAAAEGYAADPATAAAAEAARATAERVAAAAAAAA
# B27: Pdl1_binder_AF2_87 (protein)
# chain: ERREELEAIAKATESLAELLELGEKDPEVRKAALRAAQIVAERLAERAEELGAEEAAELLRKAAEDPENALRYVREAAEKLRAEAEAL
# B28: Pdl1_binder_AF2_61 (protein)
# chain: MYVVVAKGTEQQAKLFALIARDRGHEAEVEGDTAVVKTDDLEEAEKLAELARELGMEAEVIE
# B29: design_391_ca6baf5d-2451-47ba-bffc-fc886679966a_294_dldesign_0_cycle1_af2pred (protein)
# chain: AAEEAAEKAVEEAEKALEKAKAHLAKYPDSLAAKAAVALAKTMLAAAKEVAEEGNLEELERTLESVRKATEEMDKLLAADEAAAA
# B30: design_391_ca6baf5d-2451-47ba-bffc-fc886679966a_1188_dldesign_0_cycle1_af2pred (protein)
# chain: AAAEEIAARNGEALARQAAAASPEDAAAIAENALQMARASPLFAPAARKAVEAAAETIAKEDPERGEALLREGLAAVEAIEA
# B31: design_391_ca6baf5d-2451-47ba-bffc-fc886679966a_707_dldesign_0_cycle1_af2pred (protein)
# chain: AEEEERERRAEEVRRWAEERAAQARALAAQDPQAGLALALEAMEELRELRERDPAVAEAAREGEQLMAEIAAQAAKAATA
# B32: Pdl1_binder_AF2_85 (protein)
# chain: EARELVKEAVEKFEKAAEEALKDFEKAEKLAKEALEKLYEAAKLDPSLRPVYQEAALHLVKALAHDDDPEKASEELKKAAEVAKKELE
# B33: design_391_ca6baf5d-2451-47ba-bffc-fc886679966a_1141_dldesign_0_cycle1_af2pred (protein)
# chain: APAAATARAVGKRAQAAAKKLAKAGTKEVAKEAKKLAEKAKELEKEAIANAADTAVSGAKILEILKLLDEANKLLKKY
# B34: design_391_ca6baf5d-2451-47ba-bffc-fc886679966a_206_dldesign_0_cycle1_af2pred (protein)
# chain: DWQAVALQAAEAAAQAAKEDPENAALFNEAAHLLLLAVARPETALELTEKALKLAEKAAKTGSELAKKAYELTKEALELLKAA
# B35: design_391_ca6baf5d-2451-47ba-bffc-fc886679966a_866_dldesign_0_cycle1_af2pred (protein)
# chain: SMEEEKKKEAEKKAQSYLKSVEVWATATISAIAQGVVGAQMLANLKKKSEEAIKKLKELGTEEGKKAAEKVKAYLAKAEAAA
# B36: Pdl1_binder_AF2_72 (protein)
# chain: DEMDKLKVEAMKYGSKAIKIASEKDEELAERAAEALSLAMTDPEKGAKELRKIAEELEEKGLPEAAEYLRKAADYFERYAKLLKE
# B37: design_391_ca6baf5d-2451-47ba-bffc-fc886679966a_968_dldesign_0_cycle1_af2pred (protein)
# chain: AAAQQQLRDQARKLLEQAAKRAKEAGNEEAAKEAKEAAKLLKEGGSLGEAAVEASRAHAAAVRFGDEETAALAQAALKLLSQAA
# B38: Pdl1_binder_AF2_86 (protein)
# chain: MRLTIGIAETEEEAEELARRFREEGVEDFVVVTDLEEAVAIAREAGVPTTILAPKGFDTKALLKAAMELNEAGIPTSVQHIP
# B39: design_391_ca6baf5d-2451-47ba-bffc-fc886679966a_1483_dldesign_0_cycle1_af2pred (protein)
# chain: SEAAAKEKKAIEAIKKAAADAEAMLQSLIAAGMPAANARAVVTTMTTAARTAAKEAGTEAAKKAAKEAIAKIEAAGKAAEAQLAAQAA
# Target: control:Baker_PD-L1, Q9NZQ7
# Sequence (Q9NZQ7 whole entry): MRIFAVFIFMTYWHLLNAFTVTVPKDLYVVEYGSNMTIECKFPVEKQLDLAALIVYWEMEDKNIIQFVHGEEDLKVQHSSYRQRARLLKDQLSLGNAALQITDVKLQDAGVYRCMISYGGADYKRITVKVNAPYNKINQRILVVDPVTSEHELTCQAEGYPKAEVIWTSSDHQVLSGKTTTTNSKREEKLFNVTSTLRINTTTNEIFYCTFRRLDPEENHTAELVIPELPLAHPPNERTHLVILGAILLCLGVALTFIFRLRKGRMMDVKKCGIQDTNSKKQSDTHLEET
row,Binder,binding in a display sort
1,B1,not found
2,B2,not found
3,B4,not found
4,B13,not found
5,B14,binds (active)
6,B15,not found
7,B16,not found
8,B18,not found
9,B20,not found
10,B22,not found
11,B27,not found
12,B28,not found
13,B32,not found
14,B36,not found
15,B38,not found

# Target: CD276, Q5ZPR3
# Sequence (Q5ZPR3 whole entry): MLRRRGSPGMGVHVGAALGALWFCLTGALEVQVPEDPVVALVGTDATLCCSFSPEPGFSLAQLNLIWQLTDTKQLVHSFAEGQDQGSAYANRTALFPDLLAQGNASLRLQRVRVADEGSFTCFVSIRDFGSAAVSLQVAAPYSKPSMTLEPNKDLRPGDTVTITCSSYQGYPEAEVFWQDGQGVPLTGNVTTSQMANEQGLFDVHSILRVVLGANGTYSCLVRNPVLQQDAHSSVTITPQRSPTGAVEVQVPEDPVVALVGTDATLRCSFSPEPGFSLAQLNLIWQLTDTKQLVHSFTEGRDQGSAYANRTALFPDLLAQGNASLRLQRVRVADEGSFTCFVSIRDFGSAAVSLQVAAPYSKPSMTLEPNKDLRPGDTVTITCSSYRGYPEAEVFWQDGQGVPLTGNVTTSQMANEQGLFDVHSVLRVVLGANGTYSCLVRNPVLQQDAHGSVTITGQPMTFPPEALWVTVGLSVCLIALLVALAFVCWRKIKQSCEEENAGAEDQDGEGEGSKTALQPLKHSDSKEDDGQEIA
row,Binder,binding in a display sort
1,B3,not found
2,B5,not found
3,B6,not found
4,B7,not found
5,B8,not found
6,B9,not found
7,B10,not found
8,B11,not found
9,B12,not found
10,B17,not found
11,B19,not found
12,B21,not found
13,B23,not found
14,B24,not found
15,B25,not found
16,B26,not found
17,B29,not found
18,B30,not found
19,B31,not found
20,B33,not found
21,B34,not found
22,B35,not found
23,B37,not found
24,B39,not found
